In PubChem BioAssay (NCATS):
Results filed as inconclusive are left out. Activity calls are given as the source filed them. Calls come from the whole dose curve; as a rule, active = well fitted inhibition curve with a large enough effect; inconclusive = small, poorly fitted or top-dose-only effect; inactive = flat fitted curve, though single readings scatter.

Assays:
Test in all cases: qHTS profiling for inhibitors of Plasmodium falciparum proliferation (AID 504749); note: nearly all actives have a fitted effect of over 60% in size
Conditions in all cases: P. falciparum in erythrocytes, SYBR Green DNA, 72 h; series mostly up to 28.7 µM
CP191 = tested on: CP191
Procedure, shortened: (§1)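 P. falciparum-infected erythrocytes (0.3% parasitemia, 2.5% hematocrit final) were exposed to compounds for 72 h at 37 C in 5% CO2, then lysed with SYBR Green buffer overnight at room temperature; parasite DNA fluorescence was normalized to artemisinin and DMSO controls.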

CP192 = tested on: CP192
Procedure, shortened: as §1

CP194 = tested on: CP194
Procedure, shortened: as §1

CP201 = tested on: CP201
Procedure, shortened: as §1

CP203 = tested on: CP203
Procedure, shortened: as §1

CP211 = tested on: CP211
Procedure, shortened: as §1

CP215 = tested on: CP215
Procedure, shortened: as §1

CP217 = tested on: CP217
Procedure, shortened: as §1

CP237 = tested on: CP237
Procedure, shortened: as §1

CP238 = tested on: CP238
Procedure, shortened: as §1

CP247 = tested on: CP247
Procedure, shortened: as §1

CP250 = tested on: CP250
Procedure, shortened: as §1

CP252 = tested on: CP252
Procedure, shortened: as §1

CP256 = tested on: CP256
Procedure, shortened: as §1

CP260 = tested on: CP260
Procedure, shortened: as §1

CP262 = tested on: CP262
Procedure, shortened: as §1

CP265 = tested on: CP265
Procedure, shortened: as §1

CP266 = tested on: CP266
Procedure, shortened: as §1

CP268 = tested on: CP268
Procedure, shortened: as §1

CP269 = tested on: CP269
Procedure, shortened: as §1

Measured: Potency

CC[N+](CC)(CC)CCOc1cccc(OCC[N+](CC)(CC)CC)c1OCC[N+](CC)(CC)CC
inactive: all assays above

C[C@](N)(Cc1ccc(O)c(O)c1)C(=O)O
inactive: all assays above

Cc1cn([C@H]2C[C@H](N=[N+]=[N-])[C@@H](CO)O2)c(=O)[nH]c1=O
inactive: all assays above

Clc1ccc2nsnc2c1NC1=NCCN1
not listed: CP203
inactive: all other assays above

COc1cc2c(c(OC)c1OC)-c1ccc(OC)c(=O)cc1[C@@H](NC(C)=O)CC2
not listed: CP215
inactive: all other assays above

Cn1c(=O)c2c(ncn2C)n(C)c1=O
not listed: CP203
inactive: all other assays above

CCOC(=O)C(C)(C)Oc1ccc(Cl)cc1
inactive: all assays above

COc1ccccc1N1CCN(CC(O)COc2cccc3ccccc23)CC1 (configuration not stated)
not listed: CP203
inactive: all other assays above

NC(=O)NO
inactive: all assays above

Nc1nc2c(ncn2COC(CO)CO)c(=O)[nH]1
not listed: CP215 | CP266
inactive: all other assays above

CN1CCN2c3ccccc3Cc3ccccc3C2C1 (configuration not stated)
not listed: CP203
inactive: all other assays above

COc1ccccc1OCC(O)CN1CCN(CC(=O)Nc2c(C)cccc2C)CC1 (configuration not stated)
not listed: CP203
inactive: all other assays above

NC(=O)OCC(COC(N)=O)c1ccccc1
inactive: all assays above

Cc1cc(C(C)(C)C)c(O)c(C)c1CC1=NCCN1
not listed: CP203
inactive: all other assays above

O=c1c(-c2ccc(O)cc2)coc2cc(O)cc(O)c12
inactive: all assays above

Cc1cnc(C(=O)NCCc2ccc(S(=O)(=O)NC(=O)NC3CCCCC3)cc2)cn1
inactive: all assays above

NS(=O)(=O)c1cc2c(cc1Cl)NCNS2(=O)=O
not listed: CP203
inactive: all other assays above

CN1C(C(=O)Nc2ccccn2)=C(O)c2ccccc2S1(=O)=O
not listed: CP203
inactive: all other assays above

COc1nc(C)nc(Cl)c1NC1=NCCN1
not listed: CP203 | CP266
inactive: all other assays above

NCCc1cnc[nH]1
inactive: all assays above

COC(=O)Nc1nc2ccc(C(=O)c3cccs3)cc2[nH]1
not listed: CP260
inactive: all other assays above

CS(=O)(=O)CCNCc1ccc(-c2ccc3ncnc(Nc4ccc(OCc5cccc(F)c5)c(Cl)c4)c3c2)o1
not listed: CP203 | CP268
inactive: all other assays above

NCCS(=O)(=O)O
inactive: all assays above

N[C@@H](Cc1c[nH]c2ccc(O)cc12)C(=O)O
inactive: all assays above

Cc1ccc(C(=O)Nc2ccc(S(=O)(=O)O)c3cc(S(=O)(=O)O)cc(S(=O)(=O)O)c23)cc1NC(=O)c1cccc(NC(=O)Nc2cccc(C(=O)Nc3cc(C(=O)Nc4ccc(S(=O)(=O)O)c5cc(S(=O)(=O)O)cc(S(=O)(=O)O)c45)ccc3C)c2)c1
not listed: CP203
inactive: all other assays above

Cn1cnc2c1c(=O)[nH]c(=O)n2C
not listed: CP203
inactive: all other assays above
